Assay results taken from PubChem BioAssay (Tox21).
Results filed as inconclusive are left out. Active and inactive are the calls of the source. Unless noted, the call rests on the fitted dose curve.

Legend:
[1] = Nuclear factor erythroid 2-related factor 2/antioxidant responsive element (Nrf2/ARE) small molecule agonists: qHTS cell viability counter screen in human keratinocytes (AID 1919968; active means well fitted cell-killing curve with a large enough effect in the repeat runs; further: nearly all actives have a fitted effect of over 55% in size; further: potency means the concentration at half of the fitted maximal effect)
Method in brief: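 Viability counter-screen: KeratinoSens reporter cells, DMSO-delivered compounds, 23 h at 37 C, CellTiter-Fluor fluorescence.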

[2] = Nuclear factor erythroid 2-related factor 2/antioxidant responsive element (Nrf2/ARE) small molecule agonists: luciferase reporter gene qHTS assay in human keratinocytes (AID 1919969); further: nearly all actives have a fitted effect of over 35% in size; further: potency means the concentration at half of the fitted maximal effect
[3] = target: Gonadotropin-releasing hormone receptor (Homo sapiens) (UniProt P30968); experiment: Human gonadotropin-releasing hormone receptor (GnRHR) small molecule agonists, calcium flux assay in GnRHR-HEK293 cells (AID 1920063); further: nearly all actives have a fitted effect of over 35% in size
Method in brief: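 Tox21-format agonist screen using human GnRHR-expressing HEK293 cells and a fluorescent calcium dye; kinetic 3-min fluorescence reading after compound addition, 15-point concentration series run in triplicate.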

[4] = G protein-coupled receptor (GPCR) small molecule agonists, calcium flux assay: HEK293 wild type cell line counter screen (AID 1920065)
Method in brief: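 In this agonist-mode screen, ATP is the positive control and DMSO the vehicle. Cells grow 18 h before a 1 h dye incubation at 37 C; signal is taken at Ex/Em 480/540 over 3 min.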

[5] = p53 small molecule agonists, cell-based qHTS assay with human liver microsomes: qHTS cell viability counter screen (AID 1963579); further: nearly all actives have a fitted effect of over 45% in size
Method in brief: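 In this multiplexed counter screen, the reporter plates were subsequently treated with CellTiter-Glo so that cell viability, reflected by luminescence, could be recorded for p53RE-bla cells dosed 16 h with compounds under microsomal activation (HLM and NADPH).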

[6] = p53 small molecule agonists, cell-based qHTS assay with rat liver microsomes: qHTS cell viability counter screen (AID 1963580); further: nearly all actives have a fitted effect of over 45% in size
Method in brief: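 Intracellular ATP, by CellTiter-Glo luminescence, defines viability. HCT-116 p53RE-bla cells, 4,000 per well, were compound-treated in the presence of rat liver microsomes and NADPH for 16 h at 37 C.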

[7] = p53 small molecule agonists, cell-based qHTS assay: qHTS cell viability counter screen (AID 1963581); further: nearly all actives have a fitted effect of over 45% in size
Method in brief: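 Compounds are pinned onto HCT-116 p53RE-bla cells and left 16 h at 37 C. Following the reporter FRET read, ATP is quantified by CellTiter-Glo luminescence after 30 min at room temperature.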

[8] = target: 5-hydroxytryptamine receptor 2A (Homo sapiens) (UniProt P28223); experiment: 5-hydroxytryptamine receptor 2A (HTR2A) small molecule antagonists, cell-based qHTS assay (AID 1963586); further: nearly all actives have a fitted effect of over 45% in size; further: potency means the concentration at half of the fitted maximal effect
Method in brief: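 Antagonist-mode intracellular calcium assay: DOI (4 nM) added after 5 min compound pre-incubation at room temperature to dye-loaded HTR2A-CHO cells. Fluorescence followed for 3 min, sampled every second.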

[9] = target: 5-hydroxytryptamine receptor 2A (Homo sapiens) (UniProt P28223); experiment: 5-hydroxytryptamine receptor 2A (HTR2A) small molecule agonists, cell-based qHTS assay (AID 1963587); further: nearly all actives have a fitted effect of over 30% in size
Method in brief: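 Kinetic calcium-flux fluorescence (2 min, 1 sec intervals) after compound addition in agonist mode. HTR2A-CHO cells were cultured 18 h, then dye-loaded 1 h at 37 C.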

[10] = target: Muscarinic acetylcholine receptor M1 (Homo sapiens) (UniProt P11229); experiment: Cholinergic receptor muscarinic 1 (CHRM1) small molecule antagonists, cell-based qHTS assay (AID 1963588); further: nearly all actives have a fitted effect of over 40% in size
Method in brief: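 CHRM1-CHO calcium-flux assay, antagonist mode. Cells were seeded 18 h, dye-loaded 1 h at 37 C and given compound for 5 min at RT, then acetylcholine was added at 50nM. FDSS fluorescence was read 3 min; 15 concentrations, three runs.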

[11] = target: Muscarinic acetylcholine receptor M1 (Homo sapiens) (UniProt P11229); experiment: Cholinergic receptor muscarinic 1 (CHRM1) small molecule agonists, cell-based qHTS assay (AID 1963589); further: nearly all actives have a fitted effect of over 35% in size
Method in brief: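 Stable CHRM1-CHO cells (human receptor) were incubated 18 h, dye-loaded for 1 h at 37 C and exposed to test compounds for agonist activity, with calcium-dependent fluorescence followed kinetically.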

[12] = cAMP Responsive Elements (CRE) small molecule agonists, cell-based qHTS assay (AID 1963590)
Method in brief: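 FRET-based beta-lactamase readout (LiveBLAzer B/G, 2 h RT) quantified CRE activation in HEK 293T CRE-bla cells after 3 h treatment with DMSO-dissolved compounds.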

[13] = cAMP Responsive Elements (CRE) small molecule antagonists, cell-based qHTS assay (AID 1963591; active means well fitted inhibition curve with a large enough effect in the signal ratio in the repeat runs, not every such curve was filed as active; the % refers to the signal ratio)
Method in brief: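 qHTS in CRE-bla HEK 293T cells: compound in DMSO, then 0.25 uM NKH477 (final), 3 h at 37 °C/5% CO2; beta-lactamase FRET read-out after 2 h substrate incubation.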

[14] = target: Beta-2 adrenergic receptor (Homo sapiens) (UniProt P07550); experiment: Adrenergic beta2 receptor (ADRB2) small molecule antagonists, cell-based qHTS assay (AID 1963592); further: nearly all actives have a fitted effect of over 50% in size; further: potency means the concentration at half of the fitted maximal effect
Method in brief: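 Cells (CHO, stable ADRB2 overexpression) incubated 18-20hr at 37C; compounds added from DMSO; agonist mix (1nM isoproterenol, 100uM IBMX, 25uM Ro-20-1724) added; 0.5hr RT; d2-cAMP and anti-cAMP-cryptate added; 1hr RT; 665/615 nm read.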

[15] = target: Beta-2 adrenergic receptor (Homo sapiens) (UniProt P07550); experiment: Adrenergic beta2 receptor (ADRB2) small molecule agonists, cell-based qHTS assay (AID 1963593);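 further: CHO cells stably overexpressing human ADRB2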
Method in brief: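 CHO cells stably over-expressing ADRB2 were plated overnight at 37C, then dosed with compounds plus a stimulation mix containing 100uM IBMX and 25uM Ro-20-1724 for 0.5hr at room temperature. cAMP was measured by HTRF competition, 1hr.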

[16] = target: D(2) dopamine receptor (Homo sapiens) (UniProt P14416); experiment: Dopamine D2 receptor (DRD2) small molecule agonists, cell-based qHTS assay (AID 1963594); further: nearly all actives have a fitted effect of over 35% in size
Method in brief: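 cAMP accumulation in DRD2-HEK293 cells measured by HTRF after 1 h detection; compounds added 10 min before NKH477 (200nM […]) forskolin-analogue stimulation, 30 min at room temperature, with Ro20-1724 present at 0.1 mM final.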

[17] = target: D(2) dopamine receptor (Homo sapiens) (UniProt P14416); experiment: Dopamine D2 receptor (DRD2) small molecule antagonists, cell-based qHTS assay (AID 1963595; active means well fitted inhibition curve with a large enough effect in the signal ratio in the repeat runs, with a control signal flat; the % refers to the signal ratio)
Method in brief: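 HTRF cAMP read-out at 665 and 620 nm emission (340 nm excitation). Antagonist mode: compounds were tested against 12 nM quinpirole in DRD2-HEK293 cells, with 200 nM NKH477 raising cAMP and 0.1 mM Ro20-1724 blocking its breakdown.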

[18] = p53 small molecule agonists, cell-based qHTS assay with rat liver microsomes (AID 1963578)
Method in brief: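 With rat liver microsomes and NADPH present (0.5 mg/mL final each), p53RE-bla cells are treated with compound for 16 h at 37 C. LiveBLAzer detection mixture is then applied for 2 h at room temperature in the dark.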
On the % scale 0 is the no-effect control and ±100 the full control effect.

Beta-2 adrenergic receptor (Homo sapiens), sequence (P07550 whole entry, looked up): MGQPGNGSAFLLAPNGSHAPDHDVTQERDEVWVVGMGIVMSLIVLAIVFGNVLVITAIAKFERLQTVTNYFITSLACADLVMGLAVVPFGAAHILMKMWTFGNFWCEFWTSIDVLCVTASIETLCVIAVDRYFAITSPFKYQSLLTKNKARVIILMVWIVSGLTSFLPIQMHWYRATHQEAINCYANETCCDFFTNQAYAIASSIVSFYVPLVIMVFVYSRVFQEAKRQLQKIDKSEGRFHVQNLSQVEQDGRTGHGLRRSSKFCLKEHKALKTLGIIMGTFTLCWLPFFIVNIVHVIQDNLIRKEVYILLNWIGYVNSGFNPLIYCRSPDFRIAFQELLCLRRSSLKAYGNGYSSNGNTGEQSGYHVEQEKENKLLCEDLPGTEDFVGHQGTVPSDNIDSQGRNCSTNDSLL
D(2) dopamine receptor (Homo sapiens), sequence (P14416 whole entry, looked up): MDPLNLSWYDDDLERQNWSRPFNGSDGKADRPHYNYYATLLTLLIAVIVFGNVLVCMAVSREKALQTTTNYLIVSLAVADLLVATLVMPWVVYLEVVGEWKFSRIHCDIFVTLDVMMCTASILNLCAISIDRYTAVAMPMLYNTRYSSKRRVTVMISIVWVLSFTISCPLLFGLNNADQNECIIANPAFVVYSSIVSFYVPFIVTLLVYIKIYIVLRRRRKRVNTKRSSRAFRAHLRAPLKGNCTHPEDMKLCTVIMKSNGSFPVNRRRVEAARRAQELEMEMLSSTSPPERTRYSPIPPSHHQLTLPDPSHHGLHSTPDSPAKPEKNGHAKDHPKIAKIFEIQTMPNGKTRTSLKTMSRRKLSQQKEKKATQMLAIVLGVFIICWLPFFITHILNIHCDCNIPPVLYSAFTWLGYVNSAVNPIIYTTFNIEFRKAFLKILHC
5-hydroxytryptamine receptor 2A (Homo sapiens), sequence (P28223 whole entry, looked up): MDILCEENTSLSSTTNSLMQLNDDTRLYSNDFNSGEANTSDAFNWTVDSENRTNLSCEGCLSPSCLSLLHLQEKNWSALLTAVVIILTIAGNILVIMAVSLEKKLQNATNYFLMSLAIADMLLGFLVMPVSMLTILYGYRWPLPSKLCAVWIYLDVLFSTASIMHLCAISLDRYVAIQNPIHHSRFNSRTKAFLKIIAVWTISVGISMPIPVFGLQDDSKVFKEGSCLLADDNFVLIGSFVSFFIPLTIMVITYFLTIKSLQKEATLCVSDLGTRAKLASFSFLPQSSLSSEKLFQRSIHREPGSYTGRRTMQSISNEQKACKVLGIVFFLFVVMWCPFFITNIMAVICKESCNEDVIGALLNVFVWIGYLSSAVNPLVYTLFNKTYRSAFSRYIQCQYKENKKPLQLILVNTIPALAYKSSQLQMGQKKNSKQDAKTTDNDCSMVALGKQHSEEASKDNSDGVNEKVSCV
Muscarinic acetylcholine receptor M1 (Homo sapiens), sequence (P11229 whole entry, looked up): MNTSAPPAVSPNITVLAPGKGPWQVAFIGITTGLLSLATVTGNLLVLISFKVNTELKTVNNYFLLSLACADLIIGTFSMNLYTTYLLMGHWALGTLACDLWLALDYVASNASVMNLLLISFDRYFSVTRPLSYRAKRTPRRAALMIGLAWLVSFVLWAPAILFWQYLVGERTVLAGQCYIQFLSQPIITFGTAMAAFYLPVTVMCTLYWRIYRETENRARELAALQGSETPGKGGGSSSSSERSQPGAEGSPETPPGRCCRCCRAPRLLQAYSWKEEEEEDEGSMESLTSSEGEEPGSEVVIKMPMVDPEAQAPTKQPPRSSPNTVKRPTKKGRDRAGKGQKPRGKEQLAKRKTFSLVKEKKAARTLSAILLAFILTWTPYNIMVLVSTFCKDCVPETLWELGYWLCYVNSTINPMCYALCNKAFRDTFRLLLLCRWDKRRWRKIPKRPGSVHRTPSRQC
Gonadotropin-releasing hormone receptor (Homo sapiens), sequence (P30968 whole entry, looked up): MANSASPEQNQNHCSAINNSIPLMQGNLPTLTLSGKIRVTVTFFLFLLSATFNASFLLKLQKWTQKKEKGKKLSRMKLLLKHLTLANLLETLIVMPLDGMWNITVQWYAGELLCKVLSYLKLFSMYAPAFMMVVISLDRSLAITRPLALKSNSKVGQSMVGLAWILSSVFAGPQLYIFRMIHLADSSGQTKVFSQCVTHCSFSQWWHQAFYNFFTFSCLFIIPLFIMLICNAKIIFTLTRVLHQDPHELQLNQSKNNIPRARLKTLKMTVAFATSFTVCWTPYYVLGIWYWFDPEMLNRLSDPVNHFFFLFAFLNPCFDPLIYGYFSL

C=CCOC(=O)c1ccc(C(=O)OCC=C)c(C(=O)OCC=C)c1
active: Potency [8] 33.4 µM
inactive: Potency [1] | Potency [2] | Potency [3] | Potency [4] | Potency [5] | Potency [6] | Potency [7] | Potency [9] | Potency [10] | Potency [11] | Potency [12] | Potency [13] | Potency [14] | Potency [15] | Potency [16] | Potency [17]

CC(CSC(=O)c1ccccc1)C(=O)N1C[C@@H](Sc2ccccc2)C[C@H]1C(=O)O (stereo partly drawn)
inactive: activity change, negative = cytotoxicity [1] -6.69% [at 19 µM] | activity, positive = activation [2] -3.94% [at 19 µM] | activity change [3] -1.85% [at 11.8 µM, hits give high values] | activation [4] 0.566% [at 11.8 µM] | activity change, negative = cytotoxicity [5] -12.9% [at 13.5 µM] | activity change, negative = cytotoxicity [6] -5.44% [at 13.5 µM] | activity change, negative = cytotoxicity [7] 14.1% [at 13.5 µM] | activity, negative = inhibition [8] 20.9% [at 12.7 µM] | activation [9] -7.52% [at 15.9 µM] | activity, negative = inhibition [10] 17.6% [at 12.6 µM] | activation [12] -1.82% [at 19 µM]

CN(C)CCOC(=O)C(c1ccccc1)C1(O)CCCC1 (stereo not drawn)
inactive: Potency [1] | Potency [2] | Potency [3] | Potency [4] | Potency [5] | Potency [6] | Potency [7] | Potency [8] | Potency [9] | Potency [12] | Potency [13] | Potency [14] | Potency [16] | Potency [17]

CCCc1ccc(OC)cc1
inactive: Potency [1] | Potency [2] | Potency [3] | Potency [4] | Potency [5] | Potency [8] | Potency [9] | Potency [10] | Potency [11] | Potency [12] | Potency [13] | Potency [14] | Potency [15] | Potency [16] | Potency [17]

O=C(O)CCSSCCC(=O)O
inactive: Potency [1] | Potency [2] | Potency [3] | Potency [4] | Potency [5] | Potency [6] | Potency [7] | Potency [8] | Potency [9] | Potency [10] | Potency [11] | Potency [12] | Potency [13] | Potency [14] | Potency [15] | Potency [16] | Potency [17]

CCN(C(=O)N(CC)c1ccccc1)c1ccccc1
inactive: Potency [1] | Potency [2] | Potency [3] | Potency [4] | Potency [5] | Potency [7] | Potency [9] | Potency [10] | Potency [11] | Potency [14] | Potency [16] | Potency [17]

CC(C)C(C)C
inactive: Potency [1] | Potency [2] | Potency [3] | Potency [4] | Potency [5] | Potency [7] | Potency [8] | Potency [9] | Potency [10] | Potency [11] | Potency [12] | Potency [13] | Potency [14] | Potency [15] | Potency [16] | Potency [17]

Cc1cc2c(cc1CC(=O)c1sccc1S(=O)(=O)Nc1onc(C)c1Cl)OCO2
active: Potency [1] 4.22 µM
inactive: Potency [2] | Potency [3] | Potency [4] | Potency [5] | Potency [6] | Potency [7] | Potency [8] | Potency [9] | Potency [10] | Potency [11] | Potency [12] | Potency [13] | Potency [14] | Potency [15] | Potency [16] | Potency [17]

CCCCC(CC)C(=O)OCCOCCOCCOCCOC(=O)C(CC)CCCC (stereo not drawn)
inactive: Potency [1] | Potency [2] | Potency [3] | Potency [4] | Potency [5] | Potency [6] | Potency [7] | Potency [8] | Potency [10] | Potency [11] | Potency [12] | Potency [13] | Potency [14] | Potency [15] | Potency [16] | Potency [17]

CC(C)(Cc1c[nH]c2ccccc12)NCC(O)COc1ccccc1C#N (stereo not drawn)
active: Potency [14] 0.0067 µM
inactive: Potency [1] | Potency [2] | Potency [3] | Potency [4] | Potency [6] | Potency [7] | Potency [9] | Potency [10] | Potency [12] | Potency [13] | Potency [16] | Potency [17]

C/C=C/C(=O)C1=C(C)CCCC1(C)C
inactive: Potency [1] | Potency [2] | Potency [3] | Potency [4] | Potency [5] | Potency [6] | Potency [7] | Potency [9] | Potency [10] | Potency [11] | Potency [12] | Potency [13] | Potency [14] | Potency [16] | Potency [17]

CCN(CCCc1ccccc1)CCCc1ccccc1
inactive: Potency [1] | Potency [2] | Potency [3] | Potency [4] | Potency [18] | Potency [6] | Potency [9] | Potency [11] | Potency [14]

CCO[C@H](Cc1ccc(OCCc2ccc(OS(C)(=O)=O)cc2)cc1)C(=O)O
inactive: Potency [1] | Potency [2] | Potency [3] | Potency [4] | Potency [5] | Potency [6] | Potency [7] | Potency [9] | Potency [10] | Potency [11] | Potency [12] | Potency [13] | Potency [14] | Potency [16]

CCCCCCCCC(CO)CCCCCC (stereo not drawn)
inactive: Potency [1] | Potency [2] | Potency [3] | Potency [4] | Potency [5] | Potency [6] | Potency [7] | Potency [8] | Potency [9] | Potency [10] | Potency [11] | Potency [12] | Potency [13] | Potency [14] | Potency [15] | Potency [16] | Potency [17]

CC(C)CCCCCOC(=O)CCCCC(=O)OCCCCCC(C)C
inactive: Potency [1] | Potency [3] | Potency [4] | Potency [5] | Potency [7] | Potency [8] | Potency [9] | Potency [10] | Potency [11] | Potency [12] | Potency [13] | Potency [14] | Potency [16] | Potency [17]
active: Potency [2] 48.6 µM
